Assay outcomes from PubChem BioAssay.
CYP2C9 act – increases human cytochrome P450 2C9 activity. 96,000 tested, 1.4% active. recombinant CYP2C9, luciferin-H conversion, luminescence; active compounds read high; factor 1 = untreated enzyme, 0 = blocked. activation factor at 5 µM;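 active means activation factor of 2 or more for CYP2C9 at a 5 µM dose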;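 further: 0 = sulfaphenazole-blocked wells and 1 = vehicle-only wells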
Target sequence (P11712 whole entry, looked up): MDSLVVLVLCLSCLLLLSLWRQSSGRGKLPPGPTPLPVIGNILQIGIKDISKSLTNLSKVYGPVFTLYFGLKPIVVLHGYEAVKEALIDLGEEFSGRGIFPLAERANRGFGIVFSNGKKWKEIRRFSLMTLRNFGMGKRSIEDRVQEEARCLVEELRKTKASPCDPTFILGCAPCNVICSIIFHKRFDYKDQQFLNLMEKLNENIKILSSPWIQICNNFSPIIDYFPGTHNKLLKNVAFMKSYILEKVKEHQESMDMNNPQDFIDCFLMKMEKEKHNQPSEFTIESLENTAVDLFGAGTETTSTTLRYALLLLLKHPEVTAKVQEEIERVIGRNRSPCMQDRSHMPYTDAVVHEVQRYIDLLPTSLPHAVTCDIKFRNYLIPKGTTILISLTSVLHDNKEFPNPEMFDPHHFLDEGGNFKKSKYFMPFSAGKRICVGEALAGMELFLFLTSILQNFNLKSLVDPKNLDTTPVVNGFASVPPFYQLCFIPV
Measles CPE – protection of cells from measles virus; Measles virus-infected cells, CPE protection, absorbance; protection (pct of control), % at 4 µM; 140,000 tested, 1.5% active; AID 841; in the data active means protection mostly above about 24%, no sharp cut-off; inactive means mostly below about 26%
CYP2C9 inhib – human CYP2C9 inhibition; CYP2C9 Supersomes, luciferin-H conversion, luminescence; inhibition, % at 5 µM; 96,000 tested, 20% active; AID 777;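 active means blocking of liver enzyme CYP2C9 beyond about 50% at 5 µM, limit read from the data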
CYP2C19 inh – inhibitors of human CYP2C19; CYP2C19 Supersomes, luciferin-H EGE luminescence, 30 min; 96,000 tested, 21% active; AID 778; inhibition, % at 5 µM;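 active means CYP2C19 inhibition above a set limit at 5 µM in the primary screen, cut at about 50% in these data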;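 further: plate controls were negative control wells for no effect and 2.5 mM tranylcypromine positive control for full effect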
CYP2C19 act – cytochrome P450 2C19 (human) activation; P33261; recombinant CYP2C19, luciferin-H EGE luminescence; active compounds read high; 0 = fully inhibited enzyme, 1 = untreated enzyme; activation factor at 5 µM; 96,000 tested, under 10 active;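 active means activation factor of at least 2 at 5 µM in the primary screen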;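 further: 0 = wells with 2.5 mM tranylcypromine and 1 = vehicle-only wells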
* hit, by the source's call; · = no result given. Shown are actives, neighbours in structure and some others; about 22% of the full set was active somewhere.

SMILES | CYP2C9 act | Measles CPE | CYP2C9 inhib | CYP2C19 inh | CYP2C19 act
O=S(=O)(Nc1ccc(Cc2ccncc2)cc1)c1ccc(Br)s1 | 0 | 1 | 100* | 72* | 0.3
CCOC(=O)N1CCN(C(=O)COc2cccc3c2CCN(Cc2ccccc2F)C3=O)CC1 | · | 10 | · | · | ·
C=CCn1c(Cc2cccs2)nnc1SCC(=O)Nc1cc(OC)cc(OC)c1 | 0.6 | · | 39 | 79* | 0.2
COc1ccc(S(=O)(=O)NCC(c2cccnc2)N2CCN(c3ccccc3)CC2)cc1C (centres undefined) | 0.1 | 21 | 86* | 73* | 0.3
CC(C)=NOc1cc(NC(=O)CCl)cc([N+](=O)[O-])c1 | · | 4 | · | · | ·
O=C(NCc1cn(-c2ccccc2)nc1-c1ccccc1)c1cc([N+](=O)[O-])cc([N+](=O)[O-])c1 | 0.3 | 20 | 67* | 31 | 0.7
O=C1OC(c2cccc([N+](=O)[O-])c2)C2(CCCC2)C(=O)C12CCCCC2 (centres undefined) | · | 10 | · | · | ·
O=C(c1coc(=O)c(Br)c1)N1CCCc2ccccc21 | 0.7 | 9 | 26 | 8 | 0.9
CN1C(=O)NC(c2ccccc2)C2=C1CN(c1ccc3ccccc3c1)C2=O (centres undefined) | 1 | 7 | 4 | -6 | 1.1
CCCCc1nc(SCC(=O)Nc2cc(C)on2)n[nH]1 | 0.4 | 1 | 61* | 53* | 0.5
COC(=O)c1cccc(NC(=O)c2nn(C)c(=O)c3ccccc23)c1 | 0.5 | 11 | 55* | 28 | 0.7
O=S(=O)(c1ccccc1)c1cnc(-c2cccnc2)nc1-c1ccc(Cl)c(Cl)c1 | 0.4 | 26 | 64* | 72* | 0.3
COc1cccc(CNC(=O)Cc2ccc(Br)cc2)c1 | · | 4 | · | · | ·
O=C(COC(=O)CCS(=O)(=O)c1ccc(Cl)cc1)NCCc1ccccc1 | · | 17 | · | · | ·
O=C(Cc1cn2ccsc2n1)Nc1nc2c(s1)CN(Cc1ccccc1)CC2 | 0.9 | 3 | 8 | -7 | 1.1
CCn1c(COc2ccccc2Cl)nnc1SCC(=O)Nc1ncccc1C | · | 3 | · | · | ·
COc1ccccc1OCCSc1nnnn1C1CCCCC1 | · | 10 | · | · | ·
O=C(c1cccc(F)c1)N1CCN(CC2CC3C=CC2C3)CC1 (centres undefined) | 0.7 | 3 | 32 | 90* | 0.1
CCCCNC(=O)c1sc2ncnc(N3CCc4ccccc4C3)c2c1C | 0.1 | 9 | 94* | 18 | 0.8
COc1ccc(CNC(=O)CSc2ncnc3nc[nH]c23)cc1 | 0.8 | 30 | 17 | 61* | 0.4
CN1CC(=O)N(CCOc2ccccc2)C1=O | 1 | 24 | -2 | 3 | 1
Cc1ccc(S(=O)(=O)N(C)CC(=O)N2CCCc3ccccc32)cc1 | 2.7* | 12 | -172 | 30 | 0.7
COc1ccc(Cn2c(=O)sc3ccccc32)cc1 | 0.3 | 15 | 68* | 50* | 0.5
O=C(COC(=O)CCC(=O)c1cccs1)Nc1ccc(S(=O)(=O)N2CCOCC2)cc1 | 0.1 | 4 | 89* | 21 | 0.8
COc1ccccc1C(=O)NC(CCSC)C(=O)NCC(c1ccco1)N(C)C (centres undefined) | 0.3 | 5 | 67* | 69* | 0.3
SMILES | CYP2C9 act | Measles CPE | CYP2C9 inhib | CYP2C19 inh | CYP2C19 act
CCOc1ccccc1NC(=O)N1CCC(n2nnc3cc(C)ccc32)CC1 | 1.2 | 22 | -22 | 90* | 0.1
COc1ccc(C2C(C#N)=C(C)NC3=C2C(=O)c2ccccc23)cc1 (centres undefined) | 0.9 | 9 | 13 | 11 | 0.9
COc1cccc(C2C(C(=O)c3cccs3)=C(O)C(=O)N2CCCn2ccnc2)c1OC (centres undefined) | 0.1 | · | 89* | 77* | 0.2
CCOc1ccc(CNC(=O)c2cc3oc4ccccc4c3n2C)cc1 | 0.5 | 89* | 52* | 23 | 0.8
CC1=CC(C)(C)n2c(O)c(N=N)c3cc(C)cc1c32 | · | 23 | · | · | ·
Cc1c(C)c2ccc(OCc3ccc(C(=O)O)o3)c(C)c2oc1=O | 0.8 | 27 | 21 | 1 | 1
CCOc1ccc(C2CC(=O)c3c([nH]c(C(=O)OC)c3C)C2)cc1OC (centres undefined) | 0.5 | 23 | 52* | 12 | 0.9
C=CCN1C(=O)C(O)=C(C(C)=O)C1c1ccccc1F (centres undefined) | 0.9 | 19 | 15 | -20 | 1.2
Brc1ccc2ncnc(Nc3ccc(N4CCOCC4)cc3)c2c1 | 1.1 | 9 | -8 | 10 | 0.9
CCCSC1=C(C#N)C(c2ccc(Cl)cc2Cl)CC(=O)N1 (centres undefined) | 0.3 | 8 | 67* | 37 | 0.6
CN(CC(O)CON=C1c2ccccc2-c2ccccc21)S(=O)(=O)c1ccc(Br)cc1 (centres undefined) | · | 41 | · | · | ·
O=C(c1ccc(S(=O)(=O)N2CCCCC2)cc1)N1CCN(c2ccccc2)CC1 | 1 | 18 | -2 | -18 | 1.2
NC(=O)N/N=C/c1ccc(N2CCOCC2)s1 | · | 10 | · | · | ·
COc1ccc(-c2nnc3c4ccccc4c(C)nn23)cc1 | 1 | 4 | -1 | 23 | 0.8
COC(=O)c1cccc(NC(=O)Nc2ccc(Cl)c(Cl)c2)c1 | 0.9 | 5 | 14 | 3 | 1
CC1(C)CC(=O)C(CCC(=O)c2ccccc2)C(C)(C)N1 (centres undefined) | 1.1 | 15 | -6 | 0 | 1
COc1cccc(C(C(=O)NC2CCCCC2)N(C(=O)c2ccco2)c2ccc(-n3cnnn3)c(C)c2)c1 (centres undefined) | · | 8 | · | · | ·
Cc1nc(SCC(=O)N2CCc3ccccc32)n[nH]1 | 1.1 | 5 | -12 | -7 | 1.1
CCCCNC(=O)COc1ccccc1C(=O)c1cc(C#N)c(=O)n(CCOC)c1 | · | 42* | · | · | ·
O=C(CN(Cc1ccccc1)S(=O)(=O)c1ccc(Br)cc1)NCc1ccco1 | 0.3 | 8 | 66* | 32 | 0.7
CS(=O)(=O)N1CCC(C(=O)Nc2ccc3c(c2)OCCO3)CC1 | 1.1 | 7 | -7 | -1 | 1
Cc1ccc(C(=O)Nc2cc(C(F)(F)F)ccc2N2CCCCC2)cc1[N+](=O)[O-] | 0.7 | 5 | 26 | 46 | 0.5
Cc1cc(C)cc(SCc2noc(C(=O)NC(C)C)c2C(=O)O)c1 | 0.3 | 6 | 70* | 16 | 0.8
CCCCn1c(SCC(=O)c2ccc3c(c2)OCCO3)nnc1-c1ccoc1C | 0.1 | 9 | 90* | 96* | 0
COc1ccc(NC(=O)CCCn2c(=O)c3sccc3n(Cc3ccc(C)cc3C)c2=O)cc1 | · | 3 | · | · | ·
COc1ccc(/C=N/Nc2c(Cl)cc(Cl)cc2Cl)cc1CN1CCOCC1 | · | 12 | · | · | ·
CCCCOc1ccc(C(=O)O)cc1 | 1.2 | 5 | -20 | -13 | 1.1
COCCn1c(SCC(=O)N2CCCc3ccccc32)nc2c(c1=O)SC(C)C2 (centres undefined) | 0 | 4 | 95* | 34 | 0.7
